Structures are written as SMILES. Results filed as inconclusive are left out. A number with no mark means an inactive call. Activity calls are given as the source filed them. Calls come from the whole dose curve; as a rule, active = well fitted inhibition curve with a large enough effect; inconclusive = small, poorly fitted or top-dose-only effect; inactive = no such curve, though single readings can be large or run the other way.

Luciferin 4-monooxygenase (Photinus pyralis), sequence (P08659 whole entry, looked up): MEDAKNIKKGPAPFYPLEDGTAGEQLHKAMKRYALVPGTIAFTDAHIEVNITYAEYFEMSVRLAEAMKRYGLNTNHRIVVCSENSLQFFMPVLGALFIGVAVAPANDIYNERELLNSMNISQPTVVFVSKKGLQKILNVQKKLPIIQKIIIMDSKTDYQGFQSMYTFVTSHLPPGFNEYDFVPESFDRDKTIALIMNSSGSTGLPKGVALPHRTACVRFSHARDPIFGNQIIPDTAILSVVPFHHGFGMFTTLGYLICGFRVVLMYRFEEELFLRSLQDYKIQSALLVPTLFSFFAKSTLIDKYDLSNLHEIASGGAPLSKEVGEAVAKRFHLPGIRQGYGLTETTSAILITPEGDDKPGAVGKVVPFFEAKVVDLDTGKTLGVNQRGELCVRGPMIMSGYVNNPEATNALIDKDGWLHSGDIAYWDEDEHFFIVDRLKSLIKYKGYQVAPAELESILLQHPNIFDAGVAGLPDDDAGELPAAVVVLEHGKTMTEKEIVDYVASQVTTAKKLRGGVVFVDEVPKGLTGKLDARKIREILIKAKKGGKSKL

This assay deals with Luciferin 4-monooxygenase (Photinus pyralis) (UniProt P08659). The experiment in a line: FLuc inhibitory activity for the follow-up compounds in a biochemical assay with Km concentrations of substrate. As to conditions: purified FLuc, Km substrates, luminescence; series mostly up to 57.5 µM; activity change, negative = inhibition: at the top concentration. The text has this:
NCGC Assay Overview: Firefly (Photinus pyralis) luciferase is one of the most commonly used transcriptional reporters. It is considered one of the more dynamically responsive reporters - that is, responsive to changes in reporter transcription - as it requires no post-translational modifications and is enzymatically active directly after protein synthesis (Wood, 1998). With no endogenous expression in mammalian cells and without the requirement of external excitation, it offers very little background signal, thus generally providing excellent signal to background for most assays. Previous profiling work to determine the prevalence of compounds that affect FLuc enzymatic activity (PubChem AID 411) identified that ~3% of the MLSMR library (then at ~72K) inhibited FLuc. […] Of the compounds identified in this profile that inhibited FLuc, 151 compounds were selected for further analysis, in an effort to better understand their mode of inhibiting FLuc. The assay described here confirms the FLuc inhibitory activity of the 151 compounds.
NCGC Assay Protocol Summary: Reagents: 50mM Tris acetate, pH 7.5; 10mM Mg acetate; 10uM D-luciferin (Sigma #L9504); 10uM ATP; 0.01% Tween-20; 0.05% BSA; 10nM P. pyralis luciferase (Sigma #L9506) Control compounds used were two known firefly luciferase inhibitors (3-(5-(3-chlorophenyl)-1,2,4-oxadiazol-3-yl)benzoic acid and 5-(2-fluorophenyl)-3-phenyl-1,2,4-oxadiazole), and DMSO. Three microliters containing firefly luciferase substrates in buffer (final concentrations: 50mM Tris acetate, pH 7.5, 10mM Mg acetate, 0.01% Tween-20, 0.05% BSA, 10uM D-luciferin, and 10uM ATP) are dispensed into each well of a Greiner white, solid-bottom 1536-well format plate using a flying reagent dispenser (FRD). These assay plates were then treated with 23nL of compound or DMSO using a Kalypsys pin tool, which allows for delivery of a 12-point intraplate titration of each compound to the assay plate (quantitative HTS), with a final compound concentrations ranging from approximately ~60uM to 0.3nM. One microliter of firefly luciferase in 500mM Tris-acetate buffer was then delivered by FRD to each well for a final enzyme concentration of 10nM. Luciferase activity was then measured using a ViewLux CCD imager (PerkinElmer), with an average exposure time of 2-30 seconds (2X binning, medium/high gain).
Take `COc1ccc(-c2nc3ccccc3s2)cc1O`: the Potency was 0.146 µM (active).

Consider `O=C(Nc1ccccc1C(=O)O)c1ccccc1`, for which the Potency is 32.6 µM (active).

Take `O=C(Nc1ccccc1C(=O)O)c1cccc(NC(=O)c2ccco2)c1`: the Potency is 18.3 µM (active).

Turning to `COc1ccc(C(=O)Nc2ccccc2C(=O)Nc2ccc(C(=O)O)cc2)cc1`, the Potency was 1.63 µM (active).

Consider `COc1ccc2nc(NC(=O)C3CCN(S(=O)(=O)c4cccnc4)CC3)sc2c1`, for which the “activity change, negative = inhibition” value was -9.68%.

As for `COc1cccc(-c2nc3ccccc3s2)c1`, the Potency is 1.3 µM (active).

With `O=C(Nc1c(Cl)cc(Cl)cc1-c1nc2ccccc2s1)c1ccc(Br)o1`, the “activity change, negative = inhibition” value was -2.8%.

On to `Cc1ccc(C(=O)Nc2ccc(C(=O)O)cc2)cc1S(=O)(=O)Nc1ccccc1`, for which the “activity change, negative = inhibition” value was 18.1%.

Take `COc1ccc(C(=O)Nc2ccccc2-c2nc3ccccc3s2)c(OC)c1`: the “activity change, negative = inhibition” value is -3.66%.

On to `O=C(Nc1ccccc1C(=O)O)c1cc(S(=O)(=O)NCc2ccccc2)ccc1Cl`, for which the “activity change, negative = inhibition” value was -4.34%.

In the case of `O=C(O)c1cccc(NC(=O)c2cccc(NC(=O)C3CCCO3)c2)c1` (stereo not given), the Potency was 0.919 µM (active).

Regarding `COc1cc(OC)cc(C(=O)Nc2ccc(-c3nc4ccccc4s3)c(C)c2)c1`, the “activity change, negative = inhibition” value was -20.8%.

For the compound `COc1ccc2nc(NC(=O)c3ccc(NS(=O)(=O)c4cccs4)cc3)sc2c1`, the Potency is 10.3 µM (active).

As to `O=C(Nc1ccccc1-c1nc2ccccc2s1)c1ccc(Br)o1`, the “activity change, negative = inhibition” value was -1.3%.

For the compound `Nc1ccccc1C(=O)Nc1cccc(C(=O)O)c1`, the Potency was 2.06 µM (active).

With `COc1ccc2nc(NC(=O)Cc3cccs3)sc2c1`, the Potency is 7.3 µM (active).

For `Cc1ccc(NS(=O)(=O)c2ccc(Cl)c(C(=O)Nc3cccc(C(=O)O)c3)c2)cc1`, the “activity change, negative = inhibition” value is -10.3%.

For the compound `O=C(O)c1cccc(NC(=O)c2ccc(Cl)c(S(=O)(=O)N3CCCCCC3)c2)c1`, the Potency is 0.058 µM (active).

Turning to `O=C(O)c1cccc(NC(=O)c2cccc(S(=O)(=O)N3CCc4ccccc43)c2)c1`, the Potency is 23.1 µM (active).

As to `CC(C)c1ccc(C(=O)Nc2ccc(-c3nc4ccccc4s3)c(Cl)c2)cc1`, the “activity change, negative = inhibition” value is -34.9%.

Regarding `Cc1ccc(C(=O)Nc2cccc(C(=O)O)c2)cc1`, the Potency is 0.0326 µM (active).

With `CCOc1ccc2nc(NC(=O)c3ccccn3)sc2c1`, the Potency is 0.517 µM (active).

Regarding `Cc1ccc2sc(-c3ccc(N)cc3)nc2c1`, the Potency is 0.183 µM (active).

As for `Cc1ccc2nc(-c3ccc(NC(=O)CN4CCN(C(=O)c5ccco5)CC4)cc3)sc2c1`, the Potency is 5.8 µM (active).

Consider `COc1ccc(-c2cccc(C(=O)Nc3cccc(C(=O)O)c3)c2)cc1`, for which the Potency was 4.61 µM (active).

Consider `COc1ccc(-c2nc3ccccc3s2)cc1NC(=O)c1ccc(F)cc1`, for which the “activity change, negative = inhibition” value is -7.28%.

Regarding `O=S(=O)(c1ccc(-c2nc3ccccc3s2)cc1)N1CCCC1`, the “activity change, negative = inhibition” value is -0.117%.

As for `CCCC(=O)Nc1nc2ccc(OCC)cc2s1`, the Potency was 13 µM (active).

`CN(C)S(=O)(=O)c1ccc(C(=O)Nc2cccc(C(=O)O)c2)cc1`: the Potency is 10.3 µM (active).

On to `CCOc1ccc2nc(NC(=O)c3ccccc3)sc2c1`, for which the Potency was 0.326 µM (active).

In the case of `CC(C)Oc1ccc(C(=O)Nc2ccc(-c3nc4ccccc4s3)cc2)cc1`, the “activity change, negative = inhibition” value is -2.68%.

`Cc1ccc(C(=O)Nc2cccc(C(=O)O)c2)cc1S(=O)(=O)N1CCCCC1`: the Potency was 0.0651 µM (active).

In the case of `O=C(Nc1ccccc1C(=O)O)c1ccc(Cl)c(S(=O)(=O)N2CCOCC2)c1`, the Potency was 8.19 µM (active).

Take `CC(C)(C)C(=O)Nc1ccc(-c2nc3ccccc3s2)cc1`: the Potency is 0.0116 µM (active).

As for `O=C(O)c1ccc(NC(=O)c2ccccc2NC(=O)c2ccccc2Br)cc1`, the Potency is 23.1 µM (active).

As to `COc1ccc2nc(NC(=O)c3cccs3)sc2c1`, the Potency is 20.6 µM (active).

In the case of `Cc1ccc(S(=O)(=O)N2CCN(C(=O)c3ccccc3-c3nc4ccccc4s3)CC2)c(C)c1`, the “activity change, negative = inhibition” value is -4.09%.

With `COc1ccc2nc(NC(=O)c3ccco3)sc2c1`, the Potency is 1.03 µM (active).

`CC(=O)Nc1cccc(-c2nc3ccccc3s2)c1C`: the Potency was 23.1 µM (active).

`COc1cccc(OC)c1C(=O)Nc1cccc(C(=O)Nc2cccc(C(=O)O)c2)c1`: the Potency was 5.8 µM (active).

For the origin of these results see PubChem BioAssay AID602357 (National Center for Advancing Translational Sciences (NCATS), 2012).
